Data from PubChem BioAssay (NCATS).
Results filed as inconclusive are left out. Calls of active or inactive are those of the source. Calls follow the shape of the dose curve; as a rule, active = well fitted curve in the direction sought with a large enough effect; inconclusive = small, poorly fitted or top-dose-only effect, or another doubt; inactive = no such curve, though single readings can be large; an effect the other way counts as inactive or inconclusive.

Assays:
[1] = biological target: Cellular tumor antigen p53 (Homo sapiens) (UniProt P04637); assay: Primary qHTS for small molecule compounds that upregulate eGFP-tagged delta133p53alpha (in N-terminal) cells. (AID 2060322); details: NCI-H358 eGFP-delta133p53alpha fluorescence, 24 h; activation: active compounds read high;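 also: cells pre-induced with doxycycline then dosed without doxycycline; series mostly up to about 56 µM; 0% = DMSO vehicle and 100% = reference activator; nearly all actives have a fitted effect of over 75% in size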
Summary of the method: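 NCI-H358 cells pre-induced 24 h with 10 ng/ml doxycycline for eGFP-delta133p53alpha, plated dox-free and exposed 24 h at 37C to titrated compounds. Fixed, Hoechst-stained; gated GFP peak intensity by laser scanning cytometry, normalized to DMSO (0%) and 57.5 uM 5-azacytidine (100%).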

[2] = biological target: Aldehyde dehydrogenase, mitochondrial (Homo sapiens) (UniProt P05091); assay: qHTS for Inhibitors of the Aldehyde Dehydrogenase Family (ALDH2) Primary screen (AID 2061308);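 also: plate controls were vehicle for no effect and reference inhibitor for full effect; nearly all actives have a fitted effect of over 55% in size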
[3] = biological target: Retinaldehyde dehydrogenase 3 (Homo sapiens) (UniProt P47895); assay: qHTS for Inhibitors of the Aldehyde Dehydrogenase Family (ALDH1A3) Validation screen (AID 2061312); also: % is scaled to controls: 0 for no effect and ±100 for the full control effect; nearly all actives have a fitted effect of over 45% in size
[4] = biological target: Retinaldehyde dehydrogenase 3 (Homo sapiens) (UniProt P47895); assay: qHTS for Inhibitors of the Aldehyde Dehydrogenase Family (ALDH1A3) Primary screen (AID 2061315);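 also: plate controls were DMSO vehicle for no effect and reference inhibitor for full effect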

Sequence of Cellular tumor antigen p53 (Homo sapiens) (P04637 whole entry, looked up): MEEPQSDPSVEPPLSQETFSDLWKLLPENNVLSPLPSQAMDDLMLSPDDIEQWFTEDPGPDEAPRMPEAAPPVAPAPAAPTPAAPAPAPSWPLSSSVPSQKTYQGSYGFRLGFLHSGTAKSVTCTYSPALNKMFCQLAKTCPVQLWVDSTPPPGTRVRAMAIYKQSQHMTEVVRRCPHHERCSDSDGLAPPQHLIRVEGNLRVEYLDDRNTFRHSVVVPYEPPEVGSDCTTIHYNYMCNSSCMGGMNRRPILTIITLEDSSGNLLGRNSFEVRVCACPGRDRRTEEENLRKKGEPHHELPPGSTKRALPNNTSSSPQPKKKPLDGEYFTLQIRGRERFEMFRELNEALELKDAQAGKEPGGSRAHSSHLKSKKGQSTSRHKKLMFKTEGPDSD

O=C(Nc1cccnn1)N1CCN(c2nccc(-c3ccc(F)c(F)c3)n2)CC1
inactive: activation [1] 0.477% | Potency [2] | Potency [3] | Potency [4]

Cc1cc(C)c(S(=O)(=O)N(Cc2ccc(-c3cccc(S(C)(=O)=O)c3)cc2)Cc2ccc(C(F)(F)F)o2)c(C)c1
inactive: activation [1] -0.955% | Potency [2] | Potency [3] | Potency [4]

COc1ccc([C@@H]2N[C@H](C(=O)O)Cc3c2[nH]c2ccccc32)cc1CN1CCN(c2ccccc2F)CC1
inactive: activation [1] 26.7% | Potency [2] | Potency [3] | Potency [4]

O=C(OC1CN2CCC1CC2)N1CCc2ccccc2C1c1ccccc1 (stereo not given)
inactive: activation [1] -3.82% | Potency [2] | Potency [3] | Potency [4]

O=C(Nc1ccc(C(F)(F)F)cn1)N1CCN(c2ncccc2C(F)(F)F)CC1
inactive: activation [1] -3.34% | Potency [2] | Potency [3] | Potency [4]

Cc1ccc(-c2c(-c3nn(C)c4ncnc(N5CC[C@H](N6CCCCC6)C5)c34)cnn2C)cc1
inactive: activation [1] 0.477% | Potency [2] | Potency [3] | Potency [4]

O=C(Nc1ccccc1)N1CCN(c2nc(-c3ccccc3)ns2)CC1
inactive: activation [1] -13.8% | Potency [2] | Potency [3] | Potency [4]

Cc1[nH]cnc1C1CCN(c2nc3cccc4c3n2CCC4=O)CC1
inactive: activation [1] 1.43% | Potency [2] | Potency [3] | Potency [4]

COc1cccc(N2CCN(C3=Nc4c(F)cccc4[C@H](CC(=O)O)N3c3cc(C(F)(F)F)ccc3OC)CC2)c1
inactive: activation [1] -5.73% | Potency [2] | Potency [3] | Potency [4]

COc1ccccc1N1CCN(CC[C@@](C)(C(=O)C2CCCCC2)c2ccccc2)CC1
inactive: activation [1] 8.11% | Potency [2] | Potency [3] | Potency [4]
